Values without a mark were called inactive.
Key:
Experiment in all cases: log2 ratio of Biotin-Ahx-Ub-VS probe labelling (fragment/DMSO); higher = less target engagement (more negative = stronger competition), active = hit call of the paper (q ≤ 0.05, log2 ratio ≤ -1)
Settings in all cases: compound concentration: 200 uM; treatment time: 3 h
OTUD6B = molecular target: T1, OTUD6B (UniProt Q8N6M0)
T1 sequence (whole entry): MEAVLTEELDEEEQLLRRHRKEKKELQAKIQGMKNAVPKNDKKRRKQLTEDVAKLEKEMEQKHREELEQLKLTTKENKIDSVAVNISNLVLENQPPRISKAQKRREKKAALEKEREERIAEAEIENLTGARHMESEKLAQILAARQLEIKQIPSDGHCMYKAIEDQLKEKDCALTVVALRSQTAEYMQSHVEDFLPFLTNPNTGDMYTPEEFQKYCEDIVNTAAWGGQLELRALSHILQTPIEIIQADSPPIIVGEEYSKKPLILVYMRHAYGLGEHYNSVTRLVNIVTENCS
In short: (§1)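 Global-median-normalised Spectronaut label-free quantities were compared by unpaired t-test, and values are average log2 ratios of fragment over vehicle. Only proteins with ≥2 unique peptides were used. HEK293T lysate (495 µg per sample) was treated in triplicate with fragment at 200 µM or vehicle for 3 h and then with Biotin-Ahx-Ub-VS at 0.5 µM final for 1 h. Labelled DUBs were then NeutrAvidin-enriched, digested with LysC and trypsin, and run by diaPASEF LC-MS/MS.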

OTUD7B = molecular target: T2, OTUD7B (UniProt Q6GQQ9)
T2 sequence (whole entry): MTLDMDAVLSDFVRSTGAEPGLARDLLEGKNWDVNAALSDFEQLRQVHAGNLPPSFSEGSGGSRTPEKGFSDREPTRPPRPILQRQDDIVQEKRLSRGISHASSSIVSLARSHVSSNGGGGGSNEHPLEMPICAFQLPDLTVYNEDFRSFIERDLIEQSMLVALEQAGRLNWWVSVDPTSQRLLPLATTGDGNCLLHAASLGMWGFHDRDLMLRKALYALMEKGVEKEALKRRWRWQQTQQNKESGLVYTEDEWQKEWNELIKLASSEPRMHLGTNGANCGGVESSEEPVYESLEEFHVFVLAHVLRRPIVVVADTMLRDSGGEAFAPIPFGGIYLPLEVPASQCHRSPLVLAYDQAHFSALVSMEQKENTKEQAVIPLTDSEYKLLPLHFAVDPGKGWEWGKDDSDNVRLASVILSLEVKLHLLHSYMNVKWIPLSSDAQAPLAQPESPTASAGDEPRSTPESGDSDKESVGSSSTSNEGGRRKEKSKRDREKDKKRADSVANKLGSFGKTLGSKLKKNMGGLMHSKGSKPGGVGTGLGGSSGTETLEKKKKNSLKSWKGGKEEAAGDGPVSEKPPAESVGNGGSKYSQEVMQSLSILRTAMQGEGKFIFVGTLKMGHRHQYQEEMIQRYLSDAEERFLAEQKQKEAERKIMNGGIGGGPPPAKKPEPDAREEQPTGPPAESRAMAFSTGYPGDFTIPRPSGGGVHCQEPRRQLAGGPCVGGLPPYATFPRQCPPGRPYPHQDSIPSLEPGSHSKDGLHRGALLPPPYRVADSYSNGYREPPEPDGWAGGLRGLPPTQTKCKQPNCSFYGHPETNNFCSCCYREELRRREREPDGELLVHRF
In short: as §1

PRPF8 = PRPF8 (UniProt Q6P2Q9)
In short: as §1

PSMD7 = molecular target: T3, PSMD7 (UniProt P51665)
T3 sequence (whole entry): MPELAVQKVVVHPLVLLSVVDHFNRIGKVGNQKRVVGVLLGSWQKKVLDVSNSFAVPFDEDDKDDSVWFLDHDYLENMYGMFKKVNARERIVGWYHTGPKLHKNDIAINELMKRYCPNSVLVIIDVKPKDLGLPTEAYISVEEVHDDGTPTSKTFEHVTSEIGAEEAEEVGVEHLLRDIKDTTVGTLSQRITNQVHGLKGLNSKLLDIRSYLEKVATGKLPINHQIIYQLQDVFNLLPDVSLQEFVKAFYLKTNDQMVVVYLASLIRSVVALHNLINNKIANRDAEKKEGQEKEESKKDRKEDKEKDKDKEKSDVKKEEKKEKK
In short: as §1

UCHL1 = UCHL1 (UniProt P09936)
In short: as §1

UCHL3 = molecular target: T4, UCHL3 (UniProt P15374)
T4 sequence (whole entry): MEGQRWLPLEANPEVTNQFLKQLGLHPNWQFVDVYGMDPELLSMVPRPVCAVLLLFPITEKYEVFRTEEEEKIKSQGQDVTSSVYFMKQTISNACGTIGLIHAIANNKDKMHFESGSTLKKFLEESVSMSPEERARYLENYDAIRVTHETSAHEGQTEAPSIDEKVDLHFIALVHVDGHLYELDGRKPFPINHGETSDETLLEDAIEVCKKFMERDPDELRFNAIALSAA
In short: as §1

UCHL5 = molecular target: T5, UCHL5 (UniProt Q9Y5K5)
T5 sequence (whole entry): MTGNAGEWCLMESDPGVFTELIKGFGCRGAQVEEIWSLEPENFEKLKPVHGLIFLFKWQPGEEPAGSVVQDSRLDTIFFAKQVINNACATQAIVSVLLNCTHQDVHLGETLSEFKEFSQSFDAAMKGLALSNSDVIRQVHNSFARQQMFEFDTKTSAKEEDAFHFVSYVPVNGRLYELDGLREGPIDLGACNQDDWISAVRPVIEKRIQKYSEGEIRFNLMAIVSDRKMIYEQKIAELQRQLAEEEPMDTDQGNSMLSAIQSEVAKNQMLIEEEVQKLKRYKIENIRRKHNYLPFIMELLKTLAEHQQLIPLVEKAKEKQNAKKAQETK
In short: as §1

USP10 = USP10 (UniProt Q14694)
In short: as §1

USP15 = molecular target: T6, USP15 (UniProt Q9Y4E8)
T6 sequence (whole entry): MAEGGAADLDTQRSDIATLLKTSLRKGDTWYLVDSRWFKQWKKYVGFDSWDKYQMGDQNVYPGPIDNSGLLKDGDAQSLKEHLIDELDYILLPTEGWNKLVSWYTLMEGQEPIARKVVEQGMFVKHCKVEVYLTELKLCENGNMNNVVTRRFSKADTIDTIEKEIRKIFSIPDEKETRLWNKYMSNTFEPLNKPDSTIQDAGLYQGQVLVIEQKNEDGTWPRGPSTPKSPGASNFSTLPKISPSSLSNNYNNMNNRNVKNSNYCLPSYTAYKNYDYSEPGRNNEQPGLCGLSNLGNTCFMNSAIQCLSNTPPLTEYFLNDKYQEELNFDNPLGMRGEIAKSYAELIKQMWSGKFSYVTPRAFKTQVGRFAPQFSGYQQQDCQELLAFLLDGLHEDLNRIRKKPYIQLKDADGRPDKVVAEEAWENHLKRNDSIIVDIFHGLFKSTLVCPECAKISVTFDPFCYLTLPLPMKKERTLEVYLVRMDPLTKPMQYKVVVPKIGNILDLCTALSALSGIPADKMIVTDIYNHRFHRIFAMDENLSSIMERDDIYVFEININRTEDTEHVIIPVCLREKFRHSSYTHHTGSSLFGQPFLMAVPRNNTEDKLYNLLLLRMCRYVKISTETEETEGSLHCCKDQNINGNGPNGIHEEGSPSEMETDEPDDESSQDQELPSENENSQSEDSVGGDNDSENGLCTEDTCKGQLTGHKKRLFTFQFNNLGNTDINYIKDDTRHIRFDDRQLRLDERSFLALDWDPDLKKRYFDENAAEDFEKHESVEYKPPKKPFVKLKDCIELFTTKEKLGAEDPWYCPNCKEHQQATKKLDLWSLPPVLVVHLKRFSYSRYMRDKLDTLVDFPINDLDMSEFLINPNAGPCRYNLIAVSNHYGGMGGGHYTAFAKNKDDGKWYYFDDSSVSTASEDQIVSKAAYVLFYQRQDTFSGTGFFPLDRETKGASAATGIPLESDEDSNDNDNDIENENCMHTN
In short: as §1

USP16 = USP16 (UniProt Q9Y5T5)
In short: as §1

Sequence of UCHL1 (P09936 whole entry, looked up): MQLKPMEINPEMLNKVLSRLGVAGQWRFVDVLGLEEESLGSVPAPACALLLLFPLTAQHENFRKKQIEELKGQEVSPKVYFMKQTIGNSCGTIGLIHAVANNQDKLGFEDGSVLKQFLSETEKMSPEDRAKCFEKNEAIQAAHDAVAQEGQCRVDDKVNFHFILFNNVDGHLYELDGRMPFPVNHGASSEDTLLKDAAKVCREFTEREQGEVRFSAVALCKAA
Sequence of USP10 (Q14694 whole entry): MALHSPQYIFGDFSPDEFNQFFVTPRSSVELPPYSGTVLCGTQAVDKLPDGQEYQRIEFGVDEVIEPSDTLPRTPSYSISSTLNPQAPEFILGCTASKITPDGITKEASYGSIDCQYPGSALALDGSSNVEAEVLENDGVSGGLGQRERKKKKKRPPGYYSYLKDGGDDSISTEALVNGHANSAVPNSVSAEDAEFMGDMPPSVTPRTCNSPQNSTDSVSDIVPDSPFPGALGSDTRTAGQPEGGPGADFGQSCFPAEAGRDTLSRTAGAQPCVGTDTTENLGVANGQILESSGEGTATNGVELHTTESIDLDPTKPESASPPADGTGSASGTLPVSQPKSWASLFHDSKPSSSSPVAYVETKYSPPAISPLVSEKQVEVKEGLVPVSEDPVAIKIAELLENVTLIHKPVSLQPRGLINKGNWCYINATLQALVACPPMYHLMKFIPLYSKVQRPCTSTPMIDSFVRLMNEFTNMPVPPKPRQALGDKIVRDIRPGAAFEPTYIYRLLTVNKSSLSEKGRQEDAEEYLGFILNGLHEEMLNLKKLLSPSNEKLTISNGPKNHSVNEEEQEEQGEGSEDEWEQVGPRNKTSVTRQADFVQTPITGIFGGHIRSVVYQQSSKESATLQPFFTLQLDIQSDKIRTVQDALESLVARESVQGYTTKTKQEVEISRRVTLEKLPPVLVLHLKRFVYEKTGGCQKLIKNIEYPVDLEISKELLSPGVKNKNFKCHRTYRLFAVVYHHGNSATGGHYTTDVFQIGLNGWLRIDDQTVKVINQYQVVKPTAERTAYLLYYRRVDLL
Sequence of USP16 (Q9Y5T5 whole entry, looked up): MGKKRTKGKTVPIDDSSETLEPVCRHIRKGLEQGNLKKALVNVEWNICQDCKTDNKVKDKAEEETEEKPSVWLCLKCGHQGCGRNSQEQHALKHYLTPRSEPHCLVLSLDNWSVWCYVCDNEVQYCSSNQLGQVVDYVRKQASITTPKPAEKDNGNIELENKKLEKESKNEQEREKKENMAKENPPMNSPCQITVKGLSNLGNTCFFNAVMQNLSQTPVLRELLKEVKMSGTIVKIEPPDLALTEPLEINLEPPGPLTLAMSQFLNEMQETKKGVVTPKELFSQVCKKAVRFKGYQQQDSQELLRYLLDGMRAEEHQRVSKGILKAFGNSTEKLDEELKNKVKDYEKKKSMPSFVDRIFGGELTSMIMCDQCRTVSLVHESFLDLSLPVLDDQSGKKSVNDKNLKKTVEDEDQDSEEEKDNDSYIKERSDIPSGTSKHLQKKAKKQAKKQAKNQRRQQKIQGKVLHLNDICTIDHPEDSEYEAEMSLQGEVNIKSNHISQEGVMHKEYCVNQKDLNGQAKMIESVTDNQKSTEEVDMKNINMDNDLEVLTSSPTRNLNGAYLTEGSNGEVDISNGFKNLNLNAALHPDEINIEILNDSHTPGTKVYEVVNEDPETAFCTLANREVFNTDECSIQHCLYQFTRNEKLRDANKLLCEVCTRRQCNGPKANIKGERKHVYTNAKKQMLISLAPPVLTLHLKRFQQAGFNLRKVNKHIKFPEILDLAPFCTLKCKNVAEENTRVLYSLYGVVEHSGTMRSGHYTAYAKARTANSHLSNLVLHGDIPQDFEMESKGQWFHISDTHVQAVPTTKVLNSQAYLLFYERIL

## N#Cc1ccccc1N1CCN(C(=O)CCl)CC1
OTUD6B
  log2 ratio of Biotin-Ahx-Ub-VS probe labelling: -0.533
OTUD7B
  log2 ratio of Biotin-Ahx-Ub-VS probe labelling: -0.626
PRPF8
  log2 ratio of Biotin-Ahx-Ub-VS probe labelling: -0.322
PSMD7
  log2 ratio of Biotin-Ahx-Ub-VS probe labelling: -0.0914
UCHL1
  log2 ratio of Biotin-Ahx-Ub-VS probe labelling: -2.04 (active)
UCHL3
  log2 ratio of Biotin-Ahx-Ub-VS probe labelling: -0.341
UCHL5
  log2 ratio of Biotin-Ahx-Ub-VS probe labelling: -0.894
USP10
  log2 ratio of Biotin-Ahx-Ub-VS probe labelling: -0.051
USP15
  log2 ratio of Biotin-Ahx-Ub-VS probe labelling: -0.781
USP16
  log2 ratio of Biotin-Ahx-Ub-VS probe labelling: -0.37

From the supplement of paper PMC11732987, “Enantioselective OTUD7B fragment discovery through chemoproteomics screening and high-throughput optimisation” (Communications Chemistry, 2025)
